The values that follow come from the supplement of paper PMC6411743.

Compound in this assay: Nc1nc2c(ncn2[C@@H]2O[C@H](COP(=O)(O)OP(=O)(O)OP(=O)(O)O)[C@@H](O)[C@H]2O)c(=O)[nH]1 [guanosine triphosphate]
In words: NP40-soluble protein abundance relative to vehicle (solubility fold change) (ratio); higher = more soluble protein in presence of GTP. As to the method: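 Solubility proteome profiling in Jurkat crude lysate. Lysate was treated with Mg-GTP (0.1-10 mM) for 10 min at room temperature and 3 min at 37 °C, then solubilised with 0.8% NP40 and benzonase, followed by ultracentrifugation. Proteins were quantified by TMT10 LC-MS/MS; the value is the NP40-soluble abundance relative to the NP40-processed vehicle, from 3 independent experiments.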

± gives the standard deviation of the averaged measurements. About 5,400 targets were measured; listed, in parts, are those with the largest changes and a random draw of the rest.

Sequence of UniProt P15336 (P15336 whole entry, one chain of several): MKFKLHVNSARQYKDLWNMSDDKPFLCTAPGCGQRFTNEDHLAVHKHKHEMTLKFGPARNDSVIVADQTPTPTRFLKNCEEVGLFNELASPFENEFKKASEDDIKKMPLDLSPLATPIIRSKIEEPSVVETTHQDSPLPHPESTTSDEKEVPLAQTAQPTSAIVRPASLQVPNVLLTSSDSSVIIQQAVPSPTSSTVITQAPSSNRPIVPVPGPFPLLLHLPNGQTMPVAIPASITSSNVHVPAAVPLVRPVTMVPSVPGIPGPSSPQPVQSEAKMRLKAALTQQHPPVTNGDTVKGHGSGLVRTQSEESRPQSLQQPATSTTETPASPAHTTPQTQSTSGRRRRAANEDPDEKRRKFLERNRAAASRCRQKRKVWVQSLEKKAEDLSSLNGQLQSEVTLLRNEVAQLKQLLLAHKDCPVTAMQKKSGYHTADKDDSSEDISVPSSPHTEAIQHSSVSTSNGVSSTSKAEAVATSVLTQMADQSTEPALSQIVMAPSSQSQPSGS
Sequence of UniProt Q53GL7 (Q53GL7 whole entry, one chain of several): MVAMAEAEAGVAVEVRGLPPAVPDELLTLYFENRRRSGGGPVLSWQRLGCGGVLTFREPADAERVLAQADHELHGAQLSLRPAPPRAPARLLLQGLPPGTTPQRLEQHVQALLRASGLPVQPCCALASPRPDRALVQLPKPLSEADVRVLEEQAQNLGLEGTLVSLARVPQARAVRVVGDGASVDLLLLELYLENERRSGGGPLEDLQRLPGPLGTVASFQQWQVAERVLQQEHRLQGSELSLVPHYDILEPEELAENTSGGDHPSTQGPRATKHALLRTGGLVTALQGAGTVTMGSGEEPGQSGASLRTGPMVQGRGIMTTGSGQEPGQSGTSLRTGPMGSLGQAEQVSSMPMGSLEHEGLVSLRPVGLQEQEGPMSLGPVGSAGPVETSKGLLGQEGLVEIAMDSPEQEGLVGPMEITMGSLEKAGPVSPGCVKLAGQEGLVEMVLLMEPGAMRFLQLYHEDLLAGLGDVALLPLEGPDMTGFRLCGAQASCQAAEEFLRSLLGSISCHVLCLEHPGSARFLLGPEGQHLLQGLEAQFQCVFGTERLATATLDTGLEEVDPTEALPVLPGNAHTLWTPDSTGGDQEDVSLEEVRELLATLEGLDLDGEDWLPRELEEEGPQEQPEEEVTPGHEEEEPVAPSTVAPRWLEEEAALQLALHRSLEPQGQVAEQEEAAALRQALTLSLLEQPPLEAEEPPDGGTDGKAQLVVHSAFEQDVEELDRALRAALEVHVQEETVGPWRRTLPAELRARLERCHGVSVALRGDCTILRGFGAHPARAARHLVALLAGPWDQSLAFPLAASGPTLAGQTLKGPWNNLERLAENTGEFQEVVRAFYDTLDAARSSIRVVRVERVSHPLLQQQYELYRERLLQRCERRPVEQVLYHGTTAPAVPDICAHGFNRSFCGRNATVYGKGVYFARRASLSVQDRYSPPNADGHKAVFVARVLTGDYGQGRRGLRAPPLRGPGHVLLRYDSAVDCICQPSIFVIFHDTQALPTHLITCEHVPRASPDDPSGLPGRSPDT
Sequence of UniProt Q8WYH8 (Q8WYH8 whole entry, one chain of several): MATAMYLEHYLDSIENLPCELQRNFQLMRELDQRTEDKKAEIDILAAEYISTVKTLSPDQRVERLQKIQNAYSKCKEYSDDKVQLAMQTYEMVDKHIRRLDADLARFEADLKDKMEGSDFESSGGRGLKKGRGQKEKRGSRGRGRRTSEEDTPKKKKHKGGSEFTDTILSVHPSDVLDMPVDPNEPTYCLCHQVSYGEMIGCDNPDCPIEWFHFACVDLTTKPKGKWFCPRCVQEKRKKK
Sequence of UniProt Q9NTI5 (Q9NTI5 whole entry, one chain of several): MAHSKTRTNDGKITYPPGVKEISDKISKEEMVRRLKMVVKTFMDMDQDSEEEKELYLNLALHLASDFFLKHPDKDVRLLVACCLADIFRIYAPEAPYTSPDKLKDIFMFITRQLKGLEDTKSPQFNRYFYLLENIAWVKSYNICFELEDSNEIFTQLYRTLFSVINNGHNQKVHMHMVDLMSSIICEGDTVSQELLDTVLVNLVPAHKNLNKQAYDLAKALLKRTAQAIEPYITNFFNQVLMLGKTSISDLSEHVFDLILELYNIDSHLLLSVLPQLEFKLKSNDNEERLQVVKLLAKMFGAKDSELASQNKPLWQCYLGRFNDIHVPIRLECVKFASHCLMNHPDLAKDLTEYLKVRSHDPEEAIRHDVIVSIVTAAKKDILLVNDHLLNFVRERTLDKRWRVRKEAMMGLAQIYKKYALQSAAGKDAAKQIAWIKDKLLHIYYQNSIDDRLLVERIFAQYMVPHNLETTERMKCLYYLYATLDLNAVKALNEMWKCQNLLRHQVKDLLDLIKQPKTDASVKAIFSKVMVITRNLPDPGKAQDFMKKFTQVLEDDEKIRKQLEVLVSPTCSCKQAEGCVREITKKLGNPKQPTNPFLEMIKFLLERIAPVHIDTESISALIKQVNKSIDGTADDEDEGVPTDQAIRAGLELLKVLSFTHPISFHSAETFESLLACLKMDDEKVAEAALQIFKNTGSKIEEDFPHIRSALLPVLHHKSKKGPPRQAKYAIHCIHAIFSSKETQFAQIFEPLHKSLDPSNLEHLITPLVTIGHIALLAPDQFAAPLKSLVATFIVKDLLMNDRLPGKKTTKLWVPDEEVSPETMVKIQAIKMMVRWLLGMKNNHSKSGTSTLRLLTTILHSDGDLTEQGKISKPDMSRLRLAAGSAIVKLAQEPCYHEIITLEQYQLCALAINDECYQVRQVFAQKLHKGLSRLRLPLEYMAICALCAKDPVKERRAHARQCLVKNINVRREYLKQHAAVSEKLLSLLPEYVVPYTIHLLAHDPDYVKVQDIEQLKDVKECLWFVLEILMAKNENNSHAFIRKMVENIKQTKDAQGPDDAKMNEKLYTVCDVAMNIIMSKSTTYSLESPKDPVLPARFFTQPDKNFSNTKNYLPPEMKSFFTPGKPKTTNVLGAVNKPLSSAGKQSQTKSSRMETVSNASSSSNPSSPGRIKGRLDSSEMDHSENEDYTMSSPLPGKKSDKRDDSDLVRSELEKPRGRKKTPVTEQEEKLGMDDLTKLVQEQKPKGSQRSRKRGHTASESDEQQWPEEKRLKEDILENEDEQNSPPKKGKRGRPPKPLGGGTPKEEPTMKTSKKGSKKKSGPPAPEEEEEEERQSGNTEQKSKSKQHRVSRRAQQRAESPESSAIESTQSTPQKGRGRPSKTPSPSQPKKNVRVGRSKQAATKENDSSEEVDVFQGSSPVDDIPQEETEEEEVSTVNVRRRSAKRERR
Sequence of UniProt Q9Y262 (Q9Y262 whole entry, one chain of several): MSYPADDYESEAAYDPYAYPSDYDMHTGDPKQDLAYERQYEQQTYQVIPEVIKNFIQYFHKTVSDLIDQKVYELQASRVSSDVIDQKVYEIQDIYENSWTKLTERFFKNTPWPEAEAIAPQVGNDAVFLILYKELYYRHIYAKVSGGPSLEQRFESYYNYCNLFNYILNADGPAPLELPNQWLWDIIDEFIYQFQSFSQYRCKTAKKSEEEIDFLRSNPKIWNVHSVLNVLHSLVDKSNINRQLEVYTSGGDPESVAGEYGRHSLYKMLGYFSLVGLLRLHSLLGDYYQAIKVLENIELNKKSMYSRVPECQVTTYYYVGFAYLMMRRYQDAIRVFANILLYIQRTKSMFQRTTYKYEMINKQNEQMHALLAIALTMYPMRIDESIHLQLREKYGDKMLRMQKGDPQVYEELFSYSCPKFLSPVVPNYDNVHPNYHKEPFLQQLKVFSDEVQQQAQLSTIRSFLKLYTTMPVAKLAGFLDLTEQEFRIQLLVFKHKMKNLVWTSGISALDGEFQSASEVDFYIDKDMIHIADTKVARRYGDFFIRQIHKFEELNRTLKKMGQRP

Regarding A9IYQ1|Q9NTI5|Q9NTI5-2 (UniProt Q9NTI5), the NP40-soluble protein abundance by setting is: (concentration: 0.1mM) 1.01 ± 0.015; (concentration: 0.5mM) 1.03 ± 0.024; (concentration: 1mM) 1.01 ± 0.015; (concentration: 2mM) 0.995 ± 0.036; (concentration: 4mM) 1.01 ± 0.035; (concentration: 6mM) 1.01 ± 0.052. In addition, the NP40-soluble protein abundance runs as follows: (concentration: 8mM) 1.02 ± 0.08; (concentration: 10mM) 0.992 ± 0.041.

For B0QY89|Q9Y262|Q9Y262-2 (UniProt Q9Y262), the NP40-soluble protein abundance (concentration: 0.1mM) turned out to be 1.08 ± 0.062; the NP40-soluble protein abundance (concentration: 0.5mM) turned out to be 1.09 ± 0.09; the NP40-soluble protein abundance (concentration: 1mM) came to 1.06 ± 0.1; the NP40-soluble protein abundance (concentration: 2mM) was found to be 1.17 ± 0.19; the NP40-soluble protein abundance (concentration: 4mM) came to 1.33 ± 0.28; the NP40-soluble protein abundance (concentration: 6mM) is 1.47 ± 0.34. Moreover, the NP40-soluble protein abundance stood at 1.57 ± 0.29 (concentration: 8mM) and 1.75 ± 0.35 (concentration: 10mM).

For E9PEN0|Q8WYH8|Q8WYH8-2 (UniProt Q8WYH8), the NP40-soluble protein abundance amounted to 1.1 ± 0.098 (concentration: 0.1mM); 1.07 ± 0.16 (concentration: 0.5mM); 1.26 ± 0.41 (concentration: 1mM); 1.19 ± 0.26 (concentration: 2mM); 1.33 ± 0.3 (concentration: 4mM); 1.5 ± 0.35 (concentration: 6mM). Also, the NP40-soluble protein abundance is, setting by setting: (concentration: 8mM) 1.48 ± 0.39; (concentration: 10mM) 2 ± 0.59.

As for E9PK67|E9PNI7|Q53GL7 (UniProt Q53GL7), the NP40-soluble protein abundance by setting is: (concentration: 0.1mM) 1.05 ± 0.097; (concentration: 0.5mM) 1.06 ± 0.12; (concentration: 1mM) 0.954 ± 0.041; (concentration: 2mM) 1.01 ± 0.15; (concentration: 4mM) 0.982 ± 0.12; (concentration: 6mM) 0.935 ± 0.11. In addition, the NP40-soluble protein abundance is, setting by setting: (concentration: 8mM) 0.949 ± 0.019; (concentration: 10mM) 0.949 ± 0.08.

For the target “B8ZZU6|E9PBF9|P15336-5|P15336 (UniProt P15336)”, the NP40-soluble protein abundance by setting is: (concentration: 0.1mM) 0.868 ± 0.086; (concentration: 0.5mM) 0.907 ± 0.044; (concentration: 1mM) 0.969 ± 0.14; (concentration: 2mM) 0.943 ± 0.078; (concentration: 4mM) 0.899 ± 0.011; (concentration: 6mM) 0.899 ± 0.045. In addition, the NP40-soluble protein abundance by setting is: (concentration: 8mM) 0.906 ± 0.1; (concentration: 10mM) 0.955 ± 0.078.
